The results in this text go back to paper PMC7862700, “An all-to-all approach to the identification of sequence-specific readers for epigenetic DNA modifications on cytosine”.

Holding throughout (assay): DAPPL (digital affinity profiling via proximity ligation, sequencing); 10 mM Tris-HCl pH 7.5, 50 mM NaCl, 1 mM DTT, 4% glycerol, room temperature, 30 min; GST-TFs on glutathione beads, 16-mer random dsDNA library, 0.1% formaldehyde crosslink after washing; high values mean tight binding
Holding throughout (conditions): protein: recombinant; tags: N-terminal GST; dsDNA, one strand shown

For one experiment, the target named is T1, FLI1 (Homo sapiens, UniProt Q01543 1-452).
T1 sequence: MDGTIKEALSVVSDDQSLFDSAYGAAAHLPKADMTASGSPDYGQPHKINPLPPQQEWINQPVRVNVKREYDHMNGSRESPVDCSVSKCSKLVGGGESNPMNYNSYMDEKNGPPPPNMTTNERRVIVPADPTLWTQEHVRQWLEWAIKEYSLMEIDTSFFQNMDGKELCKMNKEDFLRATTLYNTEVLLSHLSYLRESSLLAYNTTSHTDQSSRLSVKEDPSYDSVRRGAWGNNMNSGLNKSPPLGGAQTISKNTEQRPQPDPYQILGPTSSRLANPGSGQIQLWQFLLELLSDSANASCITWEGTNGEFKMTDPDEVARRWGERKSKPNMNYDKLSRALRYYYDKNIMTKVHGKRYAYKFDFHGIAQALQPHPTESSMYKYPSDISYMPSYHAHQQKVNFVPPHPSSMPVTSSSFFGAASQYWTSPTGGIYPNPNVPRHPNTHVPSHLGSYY
In outline: (§1)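 Each value of binding signal is a hexamer's read frequency for a factor divided by the same hexamer's frequency in the tag-only sample. Barcoded, bead-captured GST fusions of human transcription factors made in yeast were pooled with that sample and incubated with 200 nmole of a random double-stranded 16-mer DNA library in Tris/NaCl/DTT/glycerol buffer at room temperature for 30 min. Washing, 0.1% formaldehyde crosslinking, proximity ligation, PCR and Illumina NextSeq500 sequencing followed.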

The target in a further experiment is T2, ELK1 (Homo sapiens, UniProt P19419 1-428).
T2 sequence: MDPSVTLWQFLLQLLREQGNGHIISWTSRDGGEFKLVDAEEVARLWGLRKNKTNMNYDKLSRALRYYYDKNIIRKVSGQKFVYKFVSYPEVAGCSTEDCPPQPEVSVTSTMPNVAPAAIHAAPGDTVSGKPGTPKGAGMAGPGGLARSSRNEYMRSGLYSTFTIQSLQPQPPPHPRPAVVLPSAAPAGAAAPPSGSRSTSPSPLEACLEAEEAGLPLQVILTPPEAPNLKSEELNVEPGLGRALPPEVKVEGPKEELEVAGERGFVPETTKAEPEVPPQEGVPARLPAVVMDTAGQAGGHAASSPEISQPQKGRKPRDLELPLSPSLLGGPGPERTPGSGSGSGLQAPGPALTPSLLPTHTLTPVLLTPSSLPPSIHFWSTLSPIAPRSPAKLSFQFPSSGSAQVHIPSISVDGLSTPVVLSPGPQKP
A digest of the protocol:
as §1

The target of a further experiment is T3, GABPA (Homo sapiens, UniProt Q06546 1-454).
T3 sequence: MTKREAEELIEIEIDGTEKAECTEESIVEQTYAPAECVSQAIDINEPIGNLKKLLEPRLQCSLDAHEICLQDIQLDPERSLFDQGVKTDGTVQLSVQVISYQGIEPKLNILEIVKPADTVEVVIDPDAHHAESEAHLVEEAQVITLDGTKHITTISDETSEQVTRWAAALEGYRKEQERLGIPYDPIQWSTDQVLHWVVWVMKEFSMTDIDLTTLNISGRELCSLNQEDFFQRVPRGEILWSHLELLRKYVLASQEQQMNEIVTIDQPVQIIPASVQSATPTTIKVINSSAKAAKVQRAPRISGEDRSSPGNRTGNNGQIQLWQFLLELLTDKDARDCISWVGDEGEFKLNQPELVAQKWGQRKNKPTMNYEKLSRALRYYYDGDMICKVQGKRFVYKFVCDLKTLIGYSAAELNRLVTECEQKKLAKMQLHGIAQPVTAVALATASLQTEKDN
In outline:
as §1

For another experiment, the target named is T4, ERG (Homo sapiens, UniProt P11308 1-479).
T4 sequence: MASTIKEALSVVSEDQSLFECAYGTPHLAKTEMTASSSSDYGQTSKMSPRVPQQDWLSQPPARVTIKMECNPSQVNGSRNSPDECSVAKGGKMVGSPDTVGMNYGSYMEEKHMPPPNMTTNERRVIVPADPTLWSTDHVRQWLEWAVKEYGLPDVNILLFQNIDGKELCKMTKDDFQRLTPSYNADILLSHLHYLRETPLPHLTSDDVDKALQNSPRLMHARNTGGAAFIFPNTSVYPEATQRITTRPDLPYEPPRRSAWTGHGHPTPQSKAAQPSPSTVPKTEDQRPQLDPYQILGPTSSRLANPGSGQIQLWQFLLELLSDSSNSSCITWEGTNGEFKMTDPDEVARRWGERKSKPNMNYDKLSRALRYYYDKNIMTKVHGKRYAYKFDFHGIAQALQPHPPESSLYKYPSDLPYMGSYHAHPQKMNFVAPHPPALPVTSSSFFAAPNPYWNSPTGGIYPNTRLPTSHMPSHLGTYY
A digest of the protocol: as §1

For the next experiment, the target named is ELF1 (Homo sapiens, UniProt P32519 1-619). In outline: as §1
In a further experiment the target is T5, EHF (Homo sapiens, UniProt Q9NZC4 1-300).
T5 sequence: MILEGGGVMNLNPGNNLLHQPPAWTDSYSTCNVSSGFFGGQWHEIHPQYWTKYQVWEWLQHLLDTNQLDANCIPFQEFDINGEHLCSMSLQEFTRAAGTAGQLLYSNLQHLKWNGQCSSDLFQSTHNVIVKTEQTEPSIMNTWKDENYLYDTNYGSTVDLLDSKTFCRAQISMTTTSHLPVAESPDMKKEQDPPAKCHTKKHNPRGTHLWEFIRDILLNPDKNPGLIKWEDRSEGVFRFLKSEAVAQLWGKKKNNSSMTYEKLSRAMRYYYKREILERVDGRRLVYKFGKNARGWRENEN
In outline:
as §1

The target of the next experiment is SPI1 (Homo sapiens, UniProt P17947 1-270). A digest of the protocol:
as §1

A further experiment addresses SPIB (Homo sapiens, UniProt Q01892 1-262). A digest of the protocol: as §1
A further experiment deals with T6, ELK3 (Homo sapiens, UniProt P41970 1-407).
T6 sequence: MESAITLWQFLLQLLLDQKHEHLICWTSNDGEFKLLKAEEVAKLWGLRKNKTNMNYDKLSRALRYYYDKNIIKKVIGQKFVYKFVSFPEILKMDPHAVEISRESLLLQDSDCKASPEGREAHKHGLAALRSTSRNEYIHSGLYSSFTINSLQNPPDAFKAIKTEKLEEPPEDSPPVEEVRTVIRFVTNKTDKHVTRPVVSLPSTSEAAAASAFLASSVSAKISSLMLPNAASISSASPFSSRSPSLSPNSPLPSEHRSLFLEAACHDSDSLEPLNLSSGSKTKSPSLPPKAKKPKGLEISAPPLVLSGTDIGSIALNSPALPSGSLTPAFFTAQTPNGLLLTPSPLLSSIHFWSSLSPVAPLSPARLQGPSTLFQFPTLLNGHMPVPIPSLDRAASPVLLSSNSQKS
A digest of the protocol:
as §1

The next experiment addresses T7, FEV (Homo sapiens, UniProt Q99581 1-238).
T7 sequence: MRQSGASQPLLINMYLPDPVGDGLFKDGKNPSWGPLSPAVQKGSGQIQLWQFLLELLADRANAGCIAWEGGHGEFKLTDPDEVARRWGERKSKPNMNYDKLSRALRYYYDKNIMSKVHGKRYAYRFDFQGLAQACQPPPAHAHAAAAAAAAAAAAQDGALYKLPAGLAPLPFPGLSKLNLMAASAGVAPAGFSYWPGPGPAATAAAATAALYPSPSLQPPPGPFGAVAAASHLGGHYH
In outline: as §1

A further experiment has as its target ETV5 (Homo sapiens, UniProt P41161 1-510). A digest of the protocol:
as §1

Another experiment concerns the target T8, SPIC (Homo sapiens, UniProt Q8N5J4 1-248).
T8 sequence: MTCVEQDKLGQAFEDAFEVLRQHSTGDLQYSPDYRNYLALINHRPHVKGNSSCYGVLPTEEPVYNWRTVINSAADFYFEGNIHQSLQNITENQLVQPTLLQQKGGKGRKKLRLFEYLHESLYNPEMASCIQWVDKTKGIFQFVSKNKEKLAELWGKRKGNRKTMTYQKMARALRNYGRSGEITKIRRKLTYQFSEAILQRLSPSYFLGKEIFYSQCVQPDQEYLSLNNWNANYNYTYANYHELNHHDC
In outline: as §1

For another experiment, the target named is ELF4 (Homo sapiens, UniProt Q99607 1-663). A digest of the protocol:
as §1

Another experiment concerns the target T9, ELK4 (Homo sapiens, UniProt P28324-2 1-405).
T9 sequence: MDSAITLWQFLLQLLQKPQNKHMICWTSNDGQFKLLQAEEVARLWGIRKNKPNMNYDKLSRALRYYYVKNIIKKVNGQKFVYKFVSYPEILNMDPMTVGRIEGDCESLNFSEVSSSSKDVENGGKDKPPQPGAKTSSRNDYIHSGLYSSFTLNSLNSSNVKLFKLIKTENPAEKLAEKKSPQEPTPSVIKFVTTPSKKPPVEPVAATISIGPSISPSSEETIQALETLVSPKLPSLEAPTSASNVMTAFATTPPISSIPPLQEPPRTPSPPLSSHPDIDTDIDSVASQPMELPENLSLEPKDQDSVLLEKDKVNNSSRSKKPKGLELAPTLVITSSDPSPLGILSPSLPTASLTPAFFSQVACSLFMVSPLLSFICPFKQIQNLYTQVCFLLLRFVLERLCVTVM
In outline:
as §1

A further experiment has as its target T10, ETV2 (Homo sapiens, UniProt O00321 1-342).
T10 sequence: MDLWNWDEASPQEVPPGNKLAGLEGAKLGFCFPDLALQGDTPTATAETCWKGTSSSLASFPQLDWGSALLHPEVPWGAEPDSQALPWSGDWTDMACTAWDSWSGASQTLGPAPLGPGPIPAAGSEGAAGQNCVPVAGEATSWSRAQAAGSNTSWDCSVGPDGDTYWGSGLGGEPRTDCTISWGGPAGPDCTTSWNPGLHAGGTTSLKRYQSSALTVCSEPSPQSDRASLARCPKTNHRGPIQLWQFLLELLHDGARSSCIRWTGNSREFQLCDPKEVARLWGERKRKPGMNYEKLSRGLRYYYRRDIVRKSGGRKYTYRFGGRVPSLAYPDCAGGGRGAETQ
In outline: as §1

Another experiment concerns the target T11, ELF3 (Homo sapiens, UniProt P78545 1-371).
T11 sequence: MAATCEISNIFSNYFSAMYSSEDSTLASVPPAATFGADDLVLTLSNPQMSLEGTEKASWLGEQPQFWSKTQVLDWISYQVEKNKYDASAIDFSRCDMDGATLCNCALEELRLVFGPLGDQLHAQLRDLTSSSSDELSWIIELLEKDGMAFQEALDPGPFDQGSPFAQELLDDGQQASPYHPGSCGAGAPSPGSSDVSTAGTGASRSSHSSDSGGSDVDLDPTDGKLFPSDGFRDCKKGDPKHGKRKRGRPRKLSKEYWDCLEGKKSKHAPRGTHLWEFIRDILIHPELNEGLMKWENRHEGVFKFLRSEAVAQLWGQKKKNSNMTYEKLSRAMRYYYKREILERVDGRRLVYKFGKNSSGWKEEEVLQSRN
In outline:
as §1

The next experiment deals with ETV1 (Homo sapiens, UniProt P50549 1-477). In outline: as §1
ETV1, sequence (P50549 whole entry): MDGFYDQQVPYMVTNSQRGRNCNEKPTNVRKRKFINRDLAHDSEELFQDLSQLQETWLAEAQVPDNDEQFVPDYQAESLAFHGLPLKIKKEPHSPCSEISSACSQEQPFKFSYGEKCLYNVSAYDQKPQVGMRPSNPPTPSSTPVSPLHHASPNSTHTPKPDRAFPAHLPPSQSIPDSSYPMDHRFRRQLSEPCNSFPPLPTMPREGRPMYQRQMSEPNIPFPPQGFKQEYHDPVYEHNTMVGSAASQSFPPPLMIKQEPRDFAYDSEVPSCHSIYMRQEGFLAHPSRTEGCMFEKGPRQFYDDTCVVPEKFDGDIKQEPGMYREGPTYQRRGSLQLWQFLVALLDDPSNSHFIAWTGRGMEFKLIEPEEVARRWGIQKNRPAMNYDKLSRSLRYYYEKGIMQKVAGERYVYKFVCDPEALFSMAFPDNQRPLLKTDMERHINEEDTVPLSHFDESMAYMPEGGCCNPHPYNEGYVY

ELF1, sequence (P32519 whole entry): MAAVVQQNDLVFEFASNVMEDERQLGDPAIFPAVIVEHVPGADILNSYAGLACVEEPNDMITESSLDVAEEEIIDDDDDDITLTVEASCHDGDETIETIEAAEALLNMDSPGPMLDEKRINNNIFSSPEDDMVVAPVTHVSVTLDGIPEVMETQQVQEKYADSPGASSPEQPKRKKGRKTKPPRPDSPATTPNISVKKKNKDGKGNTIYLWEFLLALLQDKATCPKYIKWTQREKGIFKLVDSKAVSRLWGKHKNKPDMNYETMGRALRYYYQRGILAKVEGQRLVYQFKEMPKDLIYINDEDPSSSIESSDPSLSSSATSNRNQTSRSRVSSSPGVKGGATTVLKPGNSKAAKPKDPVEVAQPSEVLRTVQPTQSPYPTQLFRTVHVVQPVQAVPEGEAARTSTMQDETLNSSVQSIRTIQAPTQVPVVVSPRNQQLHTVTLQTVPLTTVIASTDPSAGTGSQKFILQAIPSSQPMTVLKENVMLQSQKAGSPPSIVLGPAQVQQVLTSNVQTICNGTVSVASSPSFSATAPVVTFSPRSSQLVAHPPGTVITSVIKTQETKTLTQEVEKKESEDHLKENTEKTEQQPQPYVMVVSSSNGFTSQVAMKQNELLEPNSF
ETV5, sequence (P41161 whole entry): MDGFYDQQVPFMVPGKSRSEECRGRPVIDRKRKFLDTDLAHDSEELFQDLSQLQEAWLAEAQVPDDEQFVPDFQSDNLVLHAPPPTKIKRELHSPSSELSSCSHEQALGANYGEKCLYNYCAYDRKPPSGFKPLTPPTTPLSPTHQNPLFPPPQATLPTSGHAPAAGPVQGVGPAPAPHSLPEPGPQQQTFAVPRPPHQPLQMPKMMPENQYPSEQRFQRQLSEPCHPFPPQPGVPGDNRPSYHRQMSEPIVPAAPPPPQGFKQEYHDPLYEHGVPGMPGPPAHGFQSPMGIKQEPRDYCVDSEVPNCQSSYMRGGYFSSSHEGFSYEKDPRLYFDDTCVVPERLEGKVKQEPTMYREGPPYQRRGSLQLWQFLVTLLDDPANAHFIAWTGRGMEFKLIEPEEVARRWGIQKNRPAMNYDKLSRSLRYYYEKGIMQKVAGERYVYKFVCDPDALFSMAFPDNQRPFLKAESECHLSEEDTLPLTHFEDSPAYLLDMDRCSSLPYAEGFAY
ELF4, sequence (Q99607 whole entry): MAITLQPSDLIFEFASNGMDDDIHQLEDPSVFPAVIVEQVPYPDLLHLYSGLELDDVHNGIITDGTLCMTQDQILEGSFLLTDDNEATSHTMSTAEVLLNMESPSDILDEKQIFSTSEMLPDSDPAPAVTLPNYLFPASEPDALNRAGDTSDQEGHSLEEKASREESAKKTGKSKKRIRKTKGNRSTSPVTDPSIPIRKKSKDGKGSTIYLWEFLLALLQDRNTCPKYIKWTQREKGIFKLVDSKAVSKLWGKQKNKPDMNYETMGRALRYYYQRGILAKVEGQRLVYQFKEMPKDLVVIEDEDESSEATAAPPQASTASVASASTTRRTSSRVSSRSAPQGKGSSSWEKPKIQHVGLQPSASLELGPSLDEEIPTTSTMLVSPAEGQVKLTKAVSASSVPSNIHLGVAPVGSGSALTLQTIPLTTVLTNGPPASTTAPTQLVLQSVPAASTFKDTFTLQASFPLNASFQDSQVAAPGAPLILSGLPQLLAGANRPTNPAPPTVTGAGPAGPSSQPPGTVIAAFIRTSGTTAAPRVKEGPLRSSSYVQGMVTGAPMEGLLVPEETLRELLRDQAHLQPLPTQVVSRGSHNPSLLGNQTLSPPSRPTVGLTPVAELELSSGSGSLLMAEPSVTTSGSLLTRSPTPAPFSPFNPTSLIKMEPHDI
SPIB, sequence (Q01892 whole entry): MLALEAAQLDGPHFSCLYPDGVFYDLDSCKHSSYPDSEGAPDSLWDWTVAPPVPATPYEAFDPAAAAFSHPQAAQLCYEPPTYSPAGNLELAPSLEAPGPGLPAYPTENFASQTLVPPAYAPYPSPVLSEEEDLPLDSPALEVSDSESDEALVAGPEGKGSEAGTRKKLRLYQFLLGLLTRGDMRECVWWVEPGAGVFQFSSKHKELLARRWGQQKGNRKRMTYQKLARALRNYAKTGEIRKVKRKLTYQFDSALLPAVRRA

For the sequence CACCCC, the binding signal in the experiment with FLI1 is 1.2 fold enrichment (6-mer frequency, TF over GST control); in the experiment with ELK1, 1.3 fold enrichment (6-mer frequency, TF over GST control); with GABPA, 1.35 fold enrichment (6-mer frequency, TF over GST control); in the experiment with ERG, 1.22 fold enrichment (6-mer frequency, TF over GST control); with ELF1, 1.28 fold enrichment (6-mer frequency, TF over GST control); with EHF, 1.19 fold enrichment (6-mer frequency, TF over GST control). The binding signal is 1.24 fold enrichment (6-mer frequency, TF over GST control) with SPI1; 1.32 fold enrichment (6-mer frequency, TF over GST control) in the experiment with SPIB; 1.31 fold enrichment (6-mer frequency, TF over GST control) in the experiment with ELK3; 1.22 fold enrichment (6-mer frequency, TF over GST control) in the experiment with FEV; 1.18 fold enrichment (6-mer frequency, TF over GST control) in the experiment with ETV5; 1.41 fold enrichment (6-mer frequency, TF over GST control) in the experiment with SPIC. Besides, the binding signal with ELF4 was 1.18 fold enrichment (6-mer frequency, TF over GST control); in the experiment with ELK4, 1.47 fold enrichment (6-mer frequency, TF over GST control); with ETV2, 1.13 fold enrichment (6-mer frequency, TF over GST control); with ELF3, 1.11 fold enrichment (6-mer frequency, TF over GST control); with ETV1, 1.28 fold enrichment (6-mer frequency, TF over GST control).

AAGTGG: the binding signal in the experiment with FLI1 was 1.09 fold enrichment (6-mer frequency, TF over GST control); with ELK1 it was 1.19 fold enrichment (6-mer frequency, TF over GST control); with GABPA it was 1.22 fold enrichment (6-mer frequency, TF over GST control); in the experiment with ERG it was 1.16 fold enrichment (6-mer frequency, TF over GST control); with ELF1 it was 1.17 fold enrichment (6-mer frequency, TF over GST control); in the experiment with EHF, 1.24 fold enrichment (6-mer frequency, TF over GST control). Also, the binding signal with SPI1 is 1.5 fold enrichment (6-mer frequency, TF over GST control); with SPIB it was 1.26 fold enrichment (6-mer frequency, TF over GST control); with ELK3, 1.33 fold enrichment (6-mer frequency, TF over GST control); in the experiment with FEV, 1.23 fold enrichment (6-mer frequency, TF over GST control); in the experiment with ETV5 it was 1.17 fold enrichment (6-mer frequency, TF over GST control); with SPIC, 1.43 fold enrichment (6-mer frequency, TF over GST control). Besides, the binding signal with ELF4 is 1.12 fold enrichment (6-mer frequency, TF over GST control); with ELK4 it was 1.13 fold enrichment (6-mer frequency, TF over GST control); in the experiment with ETV2 it was 1.02 fold enrichment (6-mer frequency, TF over GST control); with ELF3, 1.19 fold enrichment (6-mer frequency, TF over GST control); with ETV1 it was 1.2 fold enrichment (6-mer frequency, TF over GST control).
